Results reported in PubChem BioAssay.
Values without a mark were called inactive. The rule behind the calls is not given here.

Target: Pantothenate synthetase (Mycobacterium tuberculosis (strain ATCC 25618 / H37Rv)) (UniProt P9WIL5)
Test: Recombinant Mtb pantothenate synthetase (PanC) inhibitors, coupled enzyme, confirmatory (AID 375);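 note: 0% = full reaction with vehicle and 100% = no enzyme background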
Settings: coupled enzyme assay; at 10 µM, hits give high values

Sequence of Pantothenate synthetase (Mycobacterium tuberculosis (strain ATCC 25618 / H37Rv)) (P9WIL5 whole entry, looked up): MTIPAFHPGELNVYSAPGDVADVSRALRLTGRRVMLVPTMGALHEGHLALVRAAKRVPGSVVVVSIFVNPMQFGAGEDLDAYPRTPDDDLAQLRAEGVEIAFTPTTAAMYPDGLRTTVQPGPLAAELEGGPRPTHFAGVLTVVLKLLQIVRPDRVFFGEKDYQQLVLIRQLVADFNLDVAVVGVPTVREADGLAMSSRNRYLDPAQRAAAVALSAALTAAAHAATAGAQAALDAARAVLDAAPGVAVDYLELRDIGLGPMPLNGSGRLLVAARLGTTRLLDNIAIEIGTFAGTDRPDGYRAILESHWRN

| Structure (SMILES) | inhibition [%] |
| --- | --- |
| Cc1cc(C)c(C)c(OCC(=O)NCC2CCCO2)c1 (centres undefined) | 0 |
| CCc1ccc(CN(C)CCc2ccccn2)cc1 | 1 |
| CC(=O)c1cccc(NC(=O)NCc2ccco2)c1 | 0 |
| CC(=O)N1CCC2(CC1)CC(=O)c1cc(OCC(=O)NCc3ccc(C)cc3)ccc1O2 | 3 |
| CCOc1cc(C2/C(=C(/O)c3ccc(OC(C)C)cc3)C(=O)C(=O)N2CCCOC)ccc1O (centres undefined) | 0 |
| CCn1c(SCC(=O)c2ccc(C)cc2)nnc1-c1ccoc1C | 2 |
| CCN1CCN(c2ncnc3c2oc2nc(C)c4c(c23)CC(C)(C)OC4)CC1 | 0 |
| Cn1c(-c2cc(Br)ccc2O)n[nH]c1=S | 2 |
| CCCn1c2c(c(O)c(C(=O)Nc3ccc(C)cn3)c1=O)CCCC2 | 4 |
| COc1ccccc1-c1nnc(NC(=O)c2ccc(S(=O)(=O)N(C)Cc3ccccc3)cc2)o1 | 0 |
| CCOC(=O)N1CCC(NC(=O)c2ccc(CS(=O)(=O)c3c(Cl)cccc3Cl)o2)CC1 | 0 |
| COC(=O)C1CCN(C(=O)c2sc3nc(-c4ccc(F)cc4)cn3c2C)CC1 | 0 |
| CCOC(=O)CSc1nc2ccccc2c(=O)n1NC(=O)c1ccccc1 | 1 |
| CCOC(=O)N1CCC(NC(=O)CS(=O)(=O)Cc2nc(-c3ccccc3C)oc2C)CC1 | 3 |
| CC(C)Cn1c(-c2ccc(F)cc2)n[nH]c1=S | 0 |
| CCCCC(=O)NCCc1cc2c(C)ccc(C)c2[nH]c1=O | 0 |
| CCn1c(C(C#N)/C(=N\S(=O)(=O)c2cccs2)c2ccccc2)nc2ccccc21 (centres undefined) | 6 |
| O=S(=O)(NCc1ccc(Cl)cc1)c1cnc[nH]1 | 0 |
| O=C(Cn1cnc2ccccc2c1=O)NCCC(=O)N1CCN(c2ccccc2)CC1 | 0 |
| O=c1[nH]cnc2c1C1(CCCC1)Cc1ccccc1-2 | 0 |
| O=C(OCC#CCSc1nnc(-c2ccncc2)o1)c1cccs1 | 0 |
| O=C(N1CCN(c2ccccc2F)CC1)C12CC3CC(CC(C3)C1)C2 | 0 |
| CCOC(=O)c1sc(Nc2nc3c(OC)cccc3s2)nc1C | 1 |
| Cc1ccc(-c2csc3nnc(SCC(=O)NCc4ccco4)n23)cc1 | 2 |
| COc1ccc(-c2noc(CN3CCC(Cc4ccccc4)CC3)n2)cc1 | 0 |

| Structure (SMILES) | inhibition [%] |
| --- | --- |
| CC(C)NC(=O)NC(=O)COc1cccc2c1OC(C)(C)C2 | 0 |
| CCOc1cc(N2CCOCC2)c(OCC)cc1NC(=O)COC(=O)CCc1c[nH]c2ccccc12 | 0 |
| COCCn1nnnc1C(C(C)C)N1CCN(C(=O)c2ccco2)CC1 (centres undefined) | 0 |
| COC(=O)Nc1nc2c(C)cccc2s1 | 0 |
| Cc1cc(NC(=O)CSc2nccn2-c2ccc(F)cc2)no1 | 5 |
| CCOC(=O)N1CCN(C(=O)c2ccc3c(=O)n(CCc4ccccc4)c(=O)[nH]c3c2)CC1 | 0 |
| CCOc1ccc(NCCC(=O)c2ccc3c(c2)OCO3)cc1 | 1 |
| Cc1ccc(-c2nc(N)n(C(=O)c3cccnc3)n2)cc1 | 0 |
| COc1cc2nc(N3CCN(C(=O)C4CCCO4)CC3)nc(N)c2cc1OC (centres undefined) | 0 |
| O=C(Cn1c(=O)sc2ccccc21)NCCOc1ccccc1F | 0 |
| Cc1cc(C)n(-c2nc3c(c(=O)[nH]c(=O)n3C)n2Cc2ccc(F)cc2)n1 | 0 |
| Cn1c(=O)[nH]c(=O)c2[nH]c(NCCCN3CCOCC3)nc21 | 0 |
| OCC(O)CN1CCN(c2ccccc2)CC1 (centres undefined) | 0 |
| COc1ccc(OCC(=O)N2CCN(C(=O)c3cccs3)CC2)cc1 | 5 |
| Cc1ccc(C)c(N2CCN(C(=O)CCCn3c(=S)[nH]c4cc5c(cc4c3=O)OCO5)CC2)c1 | 0 |
| Cc1nn(C)c(C)c1CNC(=O)c1cc2n(n1)C(C(F)(F)F)CC(c1cccs1)N2 (centres undefined) | 7 |
| COc1ccc(CCNC(=O)CSc2nnnn2-c2ccccc2OC)cc1OC | 5 |
| CCCC(=O)Nc1ccc(OCC(=O)OC)cc1 | 5 |
| CCOC(=O)CSc1nnc(CNC(=O)c2ccc(S(=O)(=O)N3CCCC3)cc2)n1C | 10 |
| Fc1ccc(-c2nnc(CN3CCN(c4ncc(C(F)(F)F)cc4Cl)CC3)o2)cc1 | 0 |
| CCc1nc2sc(C)c(C)c2c(=O)n1CCO | 7 |
| Cc1ccc(Nc2nc(Oc3ccc(=O)[nH]n3)nc(N(C)C)n2)cc1 | 0 |
| c1cncc(-c2nnc(SCCSc3nnc(-c4cccnc4)o3)o2)c1 | 0 |
| CCOC(=O)CSc1nnc(-c2ccc(S(=O)(=O)N3CCOCC3)cc2)n1-c1ccccc1 | 3 |
